NFkB transloc pot = enhances IL-1B driven NFkB nuclear translocation. HUVEC IL-1B NFkB p65 nuclear translocation imaging. activation, % at 2 µM. hit rate 0.3% among 94,000;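 active = activation above 40%, about the mean plus 3 SD, also judged a hit on visual image review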;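 note: percent activation is computed from the nuclear over cytoplasmic p65 intensity ratio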
NFkB transloc inh = blocks IL-1B driven NFkB nuclear translocation in HUVEC cells; HUVEC IL-1B NFkB p65 nuclear translocation imaging; inhibition, % at 2 µM; hit rate 0.43% among 94,000;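 active = inhibition above about 30% together with a positive call from visual inspection of the well image, limit read from the data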;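 note: nuclear over cytoplasmic p65 intensity ratio measured by imaging; 0% = IL-1B stimulated DMSO wells and 100% = unstimulated DMSO wells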
Measles CPE = protection of cells from measles virus; hit rate 1.5% among 140,000; protection (pct of control), % at 4 µM; Measles virus-infected cells, CPE protection, absorbance; in the data active = protection mostly above about 24%, no sharp cut-off; inactive = mostly below about 26%
IL1B cytotox = toxic to HUVEC cells under IL-1B stimulation; HUVEC cell count loss, Hoechst imaging, IL-1B stimulated; cell count reduction, % at 2 µM; hit rate 0.41% among 94,000; AID 845;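 active = cell count reduction more than 3 SD above the screen-wide mean, cut at about 70% in these data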;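 note: normalized per plate to untreated control cells as the no-loss baseline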
Active calls of the source: *; . = not tested or not shown. Compounds with a hit are over-represented: about 2.1% of the library has one in this group of screens.

SMILES	NFkB transloc pot	NFkB transloc inh	Measles CPE	IL1B cytotox
N#Cc1nc(-c2cccc3ccccc23)oc1N1CCCCC1	-1	1	20	13
COc1ccc(Cl)cc1NC(=O)Cn1cccc1	15	-15	34*	34
CC(C)(C)n1nc2c(c1NC(=O)c1ccc(Br)cc1)CS(=O)C2 (stereo not given)	2	-2	17	0
N#C/C(=C(\O)Cc1ccccc1)c1nc2ccccc2[nH]1	25	-25	1	10
Cc1ccc(-c2nn(CC(=O)NCCN3CCOCC3)c(=O)c3ccccc23)cc1	15	-15	30	-4
CC(C)NC(=O)COC(=O)c1cc(F)c(F)cc1Cl	7	-7	20	6
CS(=O)(=O)N1CCc2cc(-c3csc(NC(=O)Cc4cccs4)n3)ccc21	-15	15	101*	23
COc1nccnc1NS(=O)(=O)c1ccc(NC(=S)NC(=O)c2cccc(F)c2)cc1	.	.	20	.
S=c1[nH]nc(-c2ccncc2)n1/N=C/c1cccc2ccccc12	.	.	29*	.
Cn1c(=O)n(-c2ccccc2)c(=O)c2c3c(sc21)COC(C)(C)C3	.	.	18*	.
Cc1ccc(C(=O)c2cc([N+](=O)[O-])ccc2N2CCOCC2)c(C)c1	-96	96*	4	88*
O=C(Nc1ccc2nc[nH]c2c1)c1ccco1	7	-7	53*	3
c1coc(CNc2nc3nonc3nc2NCc2ccco2)c1	-52	52*	10	-48
O=C(Nc1ccccc1OC(=O)c1ccc(Cl)cc1)c1ccc(Cl)cc1	.	.	79*	.
O=C(c1ccc(COc2ccc(Br)cc2)o1)N1N=C(C(F)F)CC1(O)C(F)F (stereo not given)	.	.	13	.
Cc1cccc2nc(CSc3ccccc3N)cn12	-4	4	16	30
Cc1ccc2oc(=O)c(/C=C(\O)CC(C)C)nc2c1	.	.	7	.
O=C(O)c1ccc(COc2c(F)c(F)c(F)c(F)c2F)o1	.	.	9	.
COc1ccc(CCN(Cc2cc3cc(C)c(C)cc3nc2Cl)C(=O)C2CC2)cc1	5	-5	7	-90
COc1ccc(C)cc1N(CC(=O)NC1CCCC1)C(=O)CCC(=O)Nc1cc(C)on1	-4	4	10	20
O=C(/C=C/c1cccc(OCc2ccccc2)c1)c1cccnc1	.	.	17	.
COc1cccc(Nc2nc(=O)[nH]nc2C)c1	-18	18	16	83*
CCc1noc(C)c1C(=O)Nc1sc(C(=O)N(C)C)c(C)c1C(=O)OC	6	-6	4	29
Cc1cccc(-n2nc3c(c2NC(=O)c2ccco2)CSC3)c1C	-15	15	28*	-23
COC(=O)COc1ccc(S(=O)(=O)N2CCN(c3ccccc3F)CC2)cc1C	33	-32	27*	13
SMILES	NFkB transloc pot	NFkB transloc inh	Measles CPE	IL1B cytotox
COc1ccc(CCNC(=O)C2CCN(C(=O)NC3CCCCC3)CC2)cc1	-39	39*	18	-8
CCOC(=O)c1c(/N=C/C2=C(O)CC(C)(C)CC2=O)sc(C)c1C	.	.	52*	.
COc1cc([N+](=O)[O-])c2ncsc2c1	.	.	17*	.
CC(C)COC(=O)C1[C@H]2C(=O)N(Cc3cccs3)C[C@]23C=C[C@H]1O3 (stereo not given in full)	-1	1	10	-16
Cc1noc(C)c1S(=O)(=O)NCCCN1CCN(Cc2ccccc2)CC1	5	-5	30*	9
C=CCCCCc1nc2ccccc2c(=O)n1N	.	.	2	.
CN(C)CC(O)COc1cc2ccccc2cc1C(=O)N1CCCCC1 (stereo not given)	.	.	2	.
C/C(=N/NC(=O)C1CCN(S(=O)(=O)c2ccc(C)cc2)CC1)c1cccc([N+](=O)[O-])c1	.	.	10	.
Cn1cc2c(=O)n(/N=C/c3ccccc3)cnc2n1	.	.	8	.
CC(/C=N/Nc1nnc2c(n1)[nH]c1ccccc12)=C\c1ccco1	65*	-65	4	4
CC(=O)Nc1ccc(NC(=O)C(C)OC(=O)CCC(=O)c2ccc(F)cc2)cc1 (stereo not given)	14	-14	9	5
CCOCCCNC(=S)NCCNc1nc2ccc(C)cc2cc1C#N	.	.	55*	.
CCC(Nc1ccc(OC)cc1)C(=O)N/N=C/c1ccc([N+](=O)[O-])cc1 (stereo not given)	.	.	4	.
Cc1ccc(S(=O)(=O)NCCOc2nc(N3CCOCC3)nc(N3CCOCC3)n2)cc1	11	-11	63*	-47
Cc1ccc(/C=C/c2nc3ccccc3c(=O)n2CCc2ccccc2)cc1	.	.	61*	.
Cc1c(Cl)cccc1NC(=O)CCN1CCCCC1	-1	1	20	9
O=C(c1ccc(S(=O)(=O)N2CCCCC2)cc1)N1CCN(c2ccccc2)CC1	2	-2	18	-15

Screening results deposited in PubChem BioAssay by several laboratories.
